Screening data deposited in PubChem by several laboratories.
CYP2C19 activ – activators of human cytochrome P450 2C19 | recombinant CYP2C19, luciferin-H EGE luminescence; hits give high values; 0 = fully inhibited enzyme, 1 = untreated enzyme | P33261 | 96,000 tested, under 10 active | activation factor at 5 µM | AID 1025;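 active = activation factor of at least 2 at 5 µM in the primary screen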
Cav32 inh – inhibitors of human Cav3.2 T-type calcium channel; O95180; Cav3.2-expressing cells, Fluo-4 calcium fluorescence FDSS; hits give low values; B-score at 10 µM; hit rate 4% among 100,000; AID 449739;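 active = single-dose well whose peak fluorescence ratio is a statistical outlier from its plate by either plate-standardised score or position-corrected B-score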
CYP2C19 inhib – blocks human cytochrome P450 2C19; P33261; CYP2C19 Supersomes, luciferin-H EGE luminescence, 30 min; inhibition, % at 5 µM; hit rate 21% among 96,000;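 active = CYP2C19 inhibition above a set limit at 5 µM in the primary screen, cut at about 50% in these data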
CYP2C9 inh – human CYP2C9 inhibition. P11712. CYP2C9 Supersomes, luciferin-H conversion, luminescence. inhibition, % at 5 µM. hit rate 20% among 96,000. AID 777;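 active = blocking of liver enzyme CYP2C9 beyond about 50% at 5 µM, limit read from the data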
Target sequence (P11712 whole entry, looked up): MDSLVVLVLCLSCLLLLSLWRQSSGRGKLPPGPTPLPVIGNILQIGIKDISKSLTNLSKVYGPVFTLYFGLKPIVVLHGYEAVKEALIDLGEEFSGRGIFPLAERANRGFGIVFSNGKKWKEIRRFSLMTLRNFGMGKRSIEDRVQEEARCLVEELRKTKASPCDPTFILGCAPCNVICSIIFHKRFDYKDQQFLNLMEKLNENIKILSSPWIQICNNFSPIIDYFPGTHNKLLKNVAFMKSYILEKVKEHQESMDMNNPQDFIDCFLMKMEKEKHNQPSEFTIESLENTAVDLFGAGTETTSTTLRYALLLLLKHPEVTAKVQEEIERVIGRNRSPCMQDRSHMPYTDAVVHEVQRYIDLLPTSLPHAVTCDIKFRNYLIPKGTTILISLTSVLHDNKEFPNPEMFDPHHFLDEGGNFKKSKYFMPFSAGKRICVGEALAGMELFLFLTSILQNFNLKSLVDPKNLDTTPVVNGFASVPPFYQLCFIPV
CYP2C9 act – activators of human CYP2C9; P11712; recombinant CYP2C9, luciferin-H conversion, luminescence; hits give high values; factor 1 = untreated enzyme, 0 = blocked; activation factor at 5 µM; hit rate 1.4% among 96,000; AID 1024;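 active = activation factor of 2 or more for CYP2C9 at a 5 µM dose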
A number is an active result; – = inactive; · = no result shown. Only some compounds are listed: those with a hit (about 27% of all), similar ones and a draw of the others.

SMILES	CYP2C19 activ	Cav32 inh	CYP2C19 inhib	CYP2C9 inh	CYP2C9 act
O=C(c1ccc2ccccc2c1)N1CCN(c2ccc(C(F)(F)F)cn2)CC1	–	–	–	–	–
CCOc1cc(CNc2ccc3c(c2)OCCO3)cc(Br)c1OCC(N)=O	–	–	53	86	–
Cc1ccc(-n2ncc(C(=O)N3CCc4ccccc4C3)c2NC(=O)c2ccco2)cc1C	·	–	·	·	·
CCSC1(SCC)N=C(N)C2(C#N)C(c3ccc(F)cc3)C12C#N (centres undefined)	–	–	61.5	57.8	–
COc1ccc(OC)c(NC(=O)CSc2nnc(CNc3ccc(F)cc3)o2)c1	–	–	56	–	–
CCC(=O)N(CCC(Cc1ccccc1)c1ccc2c(c1)OCO2)Cc1ccccc1F (centres undefined)	–	·	96	96	–
O=C(Nc1nc2cc3c(cc2s1)OCO3)C1=COCCO1	·	–	·	·	·
COc1ccccc1NC(=O)CSc1ncn[nH]1	–	–	–	–	–
CCN(CC)C(=O)CSc1ccccc1N	–	–	–	–	–
COc1cccc(/C=N/NC(=O)CCc2ccccc2)c1	–	–	60	–	–
CNc1c([N+](=O)[O-])cnn1-c1ccc(Cl)cc1	–	–	–	–	–
CC(C)CC(=O)Nc1ccc(N2CCOCC2)cc1	–	–	–	–	–
COc1ccc2[nH]c(=O)c(CNC3CCCCC3)cc2c1	–	–	–	–	–
CC1CCCC(C)N1c1nnc(NC(=O)c2cc(-c3ccc(Br)cc3)on2)s1 (centres undefined)	–	·	52	74	–
COc1cc2[nH]c3c(c2cc1OC)CCN1CCCC[C@@H]31	·	–	·	·	·
COc1ccc(-c2cn3c(C)c(C(=O)Nc4cccc(NC(C)=O)c4)sc3n2)cc1	–	–	59	–	–
CC(=O)NCCn1ccc2ccccc21	–	–	–	–	–
COc1ccc(NC(=O)c2ccc(C(=O)c3ccccc3)o2)cc1	–	–	–	–	–
CCN1CCN(c2nc3ccccc3nc2C(C#N)C(=O)OC2CCCCC2)CC1 (centres undefined)	–	–	–	–	–
COc1ccc(C(c2nnnn2Cc2ccccc2)N2CCN(c3nc4ccccc4s3)CC2)cc1OC (centres undefined)	·	–	·	·	·
CC1CC(C)CN(CC(=O)N2CCc3[nH]c4ccccc4c3C2)C1 (centres undefined)	–	–	66	–	–
COC(=O)C(C)N1CCC(=O)c2ccccc2S1(=O)=O (centres undefined)	·	–	·	·	·
CC#CCN(CC#CC)S(=O)(=O)c1ccc(-n2cnnn2)c(OC)c1	–	–	83.8	–	–
NCCCC[C@H](N)c1nnc([C@H](CC(=O)O)NC(=O)C2CCNCC2)o1	·	–	·	·	·
CCOC(=O)c1c(C)cccc1OCC(N)=O	·	–	·	·	·
SMILES	CYP2C19 activ	Cav32 inh	CYP2C19 inhib	CYP2C9 inh	CYP2C9 act
CCCNC(=O)NC(=O)CSc1ccc2c(c1)OCCO2	–	–	75.6	–	–
Cc1ccc(N2CC(C(=O)N3CCc4ccccc43)CC2=O)cc1 (centres undefined)	–	–	–	–	–
CC(C)C[C@H]1COCCS(=O)(=O)N1Cc1ccc(Cl)c(Cl)c1	·	–	·	·	·
CCOC(=O)CCNC(=O)Nc1ccc2nc(C)n(Cc3ccccc3Cl)c(=O)c2c1	–	–	55.1	93.7	–
CCCCNC(=O)CN(C1CCCCC1)S(C)(=O)=O	–	–	–	74.4	–
Cc1n[nH]c(C)c1C(=O)CC1(O)C(=O)N(Cc2ccccc2)c2ccc(Br)cc21 (centres undefined)	–	–	99	61	–
O=C(NC(CO)c1ccccc1)c1ccco1 (centres undefined)	–	–	–	–	–
O=C(NCc1ccco1)c1cc(-c2cccnc2)nc2ccccc12	–	–	–	70	–
CCn1c(SCC(=O)Nc2oc(-c3ccccc3)c(-c3ccccc3)c2C#N)nnc1-c1cc(OC)cc(OC)c1	–	–	59	100	–
Cn1c2ccc(F)cc2c2ncn(Cc3ccco3)c(=O)c21	–	–	51	61	–
COc1ccc(C2/C(=C(\O)c3cc(C)ccc3C)C(=O)C(=O)N2CCN(C)C)cc1OC (centres undefined)	–	–	–	–	–
CCOC(=O)c1c(N)sc(C(O)(C(F)(F)F)C(F)(F)F)c1-c1ccc(Cl)cc1	–	–	62	86	–
O=C(NCc1cccnc1)C1c2ccccc2C(=O)N1Cc1ccccc1 (centres undefined)	–	–	63	–	–
CS(=O)(=O)N(Cc1ccccc1)c1ccc(C(=O)NC2CCCCC2O)cc1 (centres undefined)	–	–	51.9	–	–
CCC(C)NC(=O)CSc1nnc(-c2cc(-c3cccs3)nc3ccccc23)o1 (centres undefined)	–	–	75	98	–
CCC(C)Oc1nc2ccccc2nc1NS(=O)(=O)c1ccccc1 (centres undefined)	–	–	–	–	–
Cc1cc(C)cc(NC(=O)c2ccc(CSc3nnc(C)s3)cc2)c1	–	-11	–	–	2
COc1cc(OC)cc(C(=O)NCCn2ccc3ccccc32)c1	–	–	78	–	–
Cc1[nH]nc2c1C(Cc1ccccc1)C(C#N)=C(N)O2 (centres undefined)	–	–	65.5	–	–
COc1ccc(/C=C2\CCCC(C(=O)C(F)(F)F)=C2O)cc1	–	–	–	82	–
COc1cc(C2c3c(oc4ccccc4c3=O)C(=O)N2Cc2ccco2)ccc1O (centres undefined)	–	–	–	–	–
CCCCn1c(SCC(=O)Nc2cc(C)on2)nc2c1c(=O)n(C)c(=O)n2C	–	–	–	–	–
CCn1c(=O)c2cc(C(=O)N3CCN(C(=O)c4ccco4)CC3)sc2c2ccccc21	·	–	·	·	·
Cc1ccc2c(c1)c(C)c(C)n2CC(O)CN1CCCCC1C (centres undefined)	–	–	74.6	–	–
CCOC(=O)N1CCN(S(=O)(=O)c2ccc(OC)c(OC)c2)CC1	·	–	·	·	·
SMILES	CYP2C19 activ	Cav32 inh	CYP2C19 inhib	CYP2C9 inh	CYP2C9 act
CCOc1cc(N2CCOCC2)c(OCC)cc1NC(=O)C(NC(=O)c1ccco1)C(C)C (centres undefined)	–	–	–	–	–
CCOC(=O)c1ccc(S(=O)(=O)N2CCC(C(=O)O)CC2)cc1	–	–	–	–	–
Cc1cccc(N(C)c2cc(C)nc3nc(C)nn23)c1	·	–	·	·	·
COc1cc2c(cc1OC)-c1cc(NC3CCCCC3)nc(=O)n1CC2	–	–	–	–	–
CCCCNC(=O)COC(=O)c1cc2c(C)nn(-c3ccccc3)c2s1	–	–	51	78	–
CS(=O)(=O)N1CCN(c2ccccc2NC(=O)Cc2ccccc2)CC1	–	–	62.5	–	–
CCc1c(C)nc2ncnn2c1N1CCC(C(=O)Nc2ccccc2)CC1	–	–	95	66	–
Cc1ccc(C(=O)NNC(=S)Nc2cccc(Cl)c2Cl)cc1[N+](=O)[O-]	–	–	–	76	–
Cc1ccc(OCC(O)Cn2c(NCCc3ccccc3)nc3c2c(=O)[nH]c(=O)n3C)cc1 (centres undefined)	–	·	51.3	–	–
CC(C)Oc1ccc(/C=N/NC(=O)C(CSCc2ccccc2)NC(=O)c2ccc([N+](=O)[O-])cc2)cc1 (centres undefined)	·	-7.4	·	·	·
CCOC(=O)CNC(=O)c1cc(C)oc1C	–	–	–	–	–
COC(=O)c1nnn(-c2nonc2N)c1-c1cccs1	–	–	–	–	–
CCc1nnc(SCC(=O)N2CCCc3ccccc32)nc1CC	–	–	78	56	–
CS(=O)(=O)N1CCC(C(=O)Nc2ccc(Br)cc2F)CC1	–	–	–	–	–
